“And” between values parts separate entries of the source, which are not always exact repeats. Equal values may be shown once. About 83,000 compounds went through this panel and 20% of them were active in at least one assay; those are over-represented in the sample as a whole.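 For each line, cells grew in 96-well plates with the test compound present at a single concentration for 48 hours.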 A number with no mark means an inactive call. The source made the active and inactive calls.
What follows are compounds tested on U251 CNS (assay: NCI-60 one-dose screen, 48 h (100 = growth as untreated, 0 = no growth, -100 = all killed)). Conditions: 10 µM.
Description: Growth inhibition of the U251 human tumor cell line is measured as a screen for anti-cancer activity. Cells are grown in 96 well plates and exposed to the test compound for 48 hours. Compounds are tested at a single concentration, which is 10^-5 M for most compounds. The reported endpoint is percent growth (GI% or GIPRCNT), where numbers from 0 - 100% represent growth inhibition, and numbers from -100% - 0 represent cell death. For example, a value of 40 represents 60% growth inhibition. A value of 0 means no net growth occurred over the course of the experiment. A value of -40 indicates 40% of cells at the beginning of the experiment died by the end of the experiment. A value of -100 means all cells are dead at the end of the experiment.
NCI-60 Human Tumor Cell Lines Screen was performed using the standard one-dose NCI protocol, which is described in more detail at https://dtp.cancer.gov/discovery_development/nci-60/default.htm.
Compounds with GIPRCNT values below 10 were considered active. Activity score was based on GIPRCNT using the following formula: […]
Score is 0 for GIPRCNT values of 100 or above, 50 for GIPRCNT values of 0, and 100 for GIPRCNT values of -100.
For `S=c1nc[nH]c2nc[nH]c12`, the growth was 51.5%.

Same assay, conditions: 10 µM unless noted
With `Nc1ccccc1SC(CC(=O)c1ccccc1)c1cccc([N+](=O)[O-])c1` (stereo not given) the growth was 57.5% and 61.1%.
In the case of `Nc1[nH][nH]c(=O)c1N=Nc1ccccc1`, the growth is reported as 109% and 105%.
Compound `C/C(CC(C)C)=N/NC(N)=S` has a growth of 79.3%.
For `Clc1ccc(/C=C/c2ccc3ccccc3n2)cc1`, the growth was 16.3% and 95.6% and 87.1%.
Work on `COc1cc2oc3cc(=O)cc4oc(-c5ccccc5)cc(c2c2c1CCC(c1ccccc1)O2)c43` (stereo not given) yielded a growth of 87.3%.
Compound `COc1ccc(CCN=Cc2ccc(Cl)cc2)cc1OC` has a growth of 105%.
In the case of `Cc1ccc(N)cc1S(=O)(=O)O`, the growth is reported as 106% and 103%.
For `Nc1ccccc1SC1CC(=O)N(c2ccc(I)cc2)C1=O` (stereo not given), the growth was 88.4%.
`CC(=O)Oc1ccc(C(c2ccc(OC(C)=O)cc2)c2ccccn2)cc1` was tested, and the growth was 96% and 96.2%.
`C=CCN1C(=O)c2ccccc2C1=O` gave a growth of 101%.
`Cc1cc(NC(=O)NC(=O)c2ccccc2N(C)C)ccc1Oc1ncc(Br)cn1` was tested, and the growth was -43.4% (active).
For `CC(=O)Nc1ccc2oc(=O)ccc2c1`, the growth was 108%.
In the case of `CCCCC/C(C)=N\NC(N)=S`, the growth is reported as 80.2%.
In the case of `COc1ccc2oc3c(ccc[n+]3C)c(=O)c2c1`, the growth is reported as 93.6%.
For `O=C(O)c1cc(=O)[nH]c(=O)[nH]1`, the growth was 105% and 95.8%.
With `N=c1sc2ccccc2n1CC(=O)O` the growth was 91.8%.
For `CC(=O)Oc1ccc(C2(c3ccc(OC(C)=O)cc3)C(=O)Nc3ccccc32)cc1`, the growth was 108% and 102%.
With `COc1ccc([N+](=O)[O-])cc1OC` the growth was 104% and 95.6%.
With `CCOC(=O)c1ccncc1` the growth was 104%.
Compound `CS/C(=C\c1ccc(C(=O)c2ccc(C)cc2)n1C)S(C)=O` (stereo not given) has a growth of 74.7% [100 µM].
For `CN(C)C(=S)N(C)C`, the growth was 105%.
`CC(=O)Nc1ccc(OC(C)=O)cc1` was tested, and the growth was 11.7% and 102%.
`OCCCc1ccccc1` was tested, and the growth was 95.6%.
With `CC1CCC(=O)N1c1ccc(N)cc1` (stereo not given) the growth was 97.3%.
`COC(=O)c1ccccc1Cl` showed a growth of 97.4%.
Work on `O=C1C=CC(=O)N1Cc1ccco1` yielded a growth of 81.4%.
`COC(=O)C(Cc1cn(C(C)=O)c2ccccc12)P(=O)(OC)OC` (stereo not given) was tested, and the growth was 101%.
In the case of `CCOC(=O)C1=C(C)NC(C)=C(C(=O)OCC)C1`, the growth is reported as 104% and 91.2%.
Compound `O=C(O)COc1ccccc1F` has a growth of 109%.
`CCCCCc1cc[n+](CC(=O)c2ccccc2)cc1` was tested, and the growth was 103% and 105%.
In the case of `COc1ccc(C(=O)C(O)c2ccc(OC)cc2)cc1` (stereo not given), the growth is reported as 105% and 95.7%.
With `CNc1ccc(Cl)cc1S(=O)(=O)c1ccccc1[N+](=O)[O-]` the growth was 84.3% and 86.7%.
Compound `COC(=O)c1nc(=S)[nH]c(C(=O)OC)c1C(=O)c1ccc(OC)cc1` has a growth of 108%.
`CC1NC(C)c2ccc3ccccc3c2O1` (stereo not given) showed a growth of 109%.
Work on `CC(C)(C)OC(=O)CC1(O)CCCCC1` yielded a growth of 104%.
In the case of `COc1ccc2nccc(Cl)c2c1`, the growth is reported as 97.6%.
`O=C(c1ccncc1)c1c(Cc2ccccc2)ccc2ccccc12` was tested, and the growth was 88.8%.
`COc1cc(NCCCCCCCNC(C)C)c2nccc(C)c2c1` was tested, and the growth was 80.8% and 61.3%.

Same assay, conditions: 50 µM
`S=c1nc[nH]c2nc[nH]c12` was tested, and the growth was 36.8%.

Reference: PubChem BioAssay (NCI)
